Data on 17 compounds can be found in PubChem BioAssay.

A short description of assay [1]: small molecules captured by biotinylated probe aFSTL3 – biochemical, small-molecule microarray, fluorescence 635/667, stem cell growth factor project, primary screen (AID 1064).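 Also: measures binding of the biotinylated anti-FSTL3 antibody to printed compounds.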 Conditions: higher = more signal.
Assay [2] in a line: binders from COS7 lysate, DM2A8 probe, primary screen, torsin A project, cell lysate, small-molecule microarray, fluorescence 635/667 (AID 1065). Conditions: higher = more signal, COS7 lysate expressing mutant human TOR1A.
Assay [3] is described as follows: small molecules captured by biotinylated probe aFGF2 – biochemical, small-molecule microarray, fluorescence 635/667, stem cell growth factor project, primary screen (AID 1067).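 Also: measures binding of biotinylated aFGF2 protein to printed compounds on slides; z-score merges feature fluorescence and signal-to-noise across triplicate slides.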 Conditions: higher = more signal.
Assay [4] in a line: small molecules captured by biotinylated probe aFGF10 – biochemical, small-molecule microarray, fluorescence 635/667, stem cell growth factor project, primary screen (AID 1071).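 Also: score merges 667 nm spot intensity and signal to noise from triplicate slides.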 The settings on record: higher = more signal.
Assay [5] addresses Neurogenic locus notch homolog protein 2 (Homo sapiens) (UniProt Q04721). Briefly: small molecules binding Notch2 protein – biochemical, small-molecule microarray, 635 nm fluorescence, stem cell growth factors, primary screen (AID 1073). Conditions: higher = more signal.
Assay [6] has as its target Pro-neuregulin-1, membrane-bound isoform (Homo sapiens) (UniProt Q02297). The experiment in a line: small molecules binding neuregulin-1 protein – biochemical, small-molecule microarray, fluorescence 635/667, psychiatric disease protein project, primary screen (AID 1075).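 Also: score combines 667 nm spot fluorescence with signal to noise.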 The settings on record: NRG1 binding, 635 nm fluorescence, higher = more signal.
In assay [7] the test system is Neuregulin-1 EGF-like domain. Briefly: small molecules binding NRG1 EGF domain – biochemical, small-molecule microarray, 635 nm fluorescence, primary screen (AID 1081).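 Also: binding of the protein to compounds printed on small-molecule microarray slides.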 Conditions: higher = more signal.
Assay [8] is described as follows: FRG1 expression reporter modulators in myotubes – cell-based, C2C12 myotubes, firefly/Renilla luciferase, luminescence, FRG1 inhibition for FSHD, primary screen (AID 1084). Conditions: FRG1 promoter luciferase, higher = more signal, called active from +8 up or from −8 down.
Assay [9] in a line: small molecules captured by biotinylated probe aFST – biochemical, small-molecule microarray, fluorescence 635/667, stem cell growth factor project, primary screen (AID 1086).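 Also: score merges 667 nm fluorescence with signal-to-noise of each printed compound spot.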 Conditions: higher = more signal.
Assay [10] can be described thus: binders of probe aHhip on microarray, primary screen, stem cell growth factor project, biochemical, small-molecule microarray, fluorescence 635/667 (AID 1087).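 Also: score merges spot fluorescence at 667nm with spot signal to noise ratio.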 Conditions: higher = more signal.

Activity calls are given as the source filed them.

Pro-neuregulin-1, membrane-bound isoform (Homo sapiens), sequence (Q02297 whole entry, looked up, the tested form may be a part, canonical isoform): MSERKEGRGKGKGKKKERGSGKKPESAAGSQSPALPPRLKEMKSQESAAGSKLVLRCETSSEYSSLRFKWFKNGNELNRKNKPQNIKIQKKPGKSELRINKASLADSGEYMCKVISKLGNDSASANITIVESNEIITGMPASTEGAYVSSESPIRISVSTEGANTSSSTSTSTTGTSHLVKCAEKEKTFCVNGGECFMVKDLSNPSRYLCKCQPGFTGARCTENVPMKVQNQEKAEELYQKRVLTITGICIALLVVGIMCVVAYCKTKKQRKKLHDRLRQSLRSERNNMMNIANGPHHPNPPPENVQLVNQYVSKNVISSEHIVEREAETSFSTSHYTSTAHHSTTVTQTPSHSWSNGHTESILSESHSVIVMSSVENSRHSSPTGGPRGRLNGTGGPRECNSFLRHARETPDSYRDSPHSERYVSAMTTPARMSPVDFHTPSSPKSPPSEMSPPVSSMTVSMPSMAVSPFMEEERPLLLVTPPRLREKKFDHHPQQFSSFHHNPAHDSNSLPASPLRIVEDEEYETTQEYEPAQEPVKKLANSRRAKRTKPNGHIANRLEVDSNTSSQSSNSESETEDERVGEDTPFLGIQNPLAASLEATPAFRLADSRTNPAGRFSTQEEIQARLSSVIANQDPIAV
Neurogenic locus notch homolog protein 2 (Homo sapiens), sequence (Q04721 whole entry, looked up, canonical isoform): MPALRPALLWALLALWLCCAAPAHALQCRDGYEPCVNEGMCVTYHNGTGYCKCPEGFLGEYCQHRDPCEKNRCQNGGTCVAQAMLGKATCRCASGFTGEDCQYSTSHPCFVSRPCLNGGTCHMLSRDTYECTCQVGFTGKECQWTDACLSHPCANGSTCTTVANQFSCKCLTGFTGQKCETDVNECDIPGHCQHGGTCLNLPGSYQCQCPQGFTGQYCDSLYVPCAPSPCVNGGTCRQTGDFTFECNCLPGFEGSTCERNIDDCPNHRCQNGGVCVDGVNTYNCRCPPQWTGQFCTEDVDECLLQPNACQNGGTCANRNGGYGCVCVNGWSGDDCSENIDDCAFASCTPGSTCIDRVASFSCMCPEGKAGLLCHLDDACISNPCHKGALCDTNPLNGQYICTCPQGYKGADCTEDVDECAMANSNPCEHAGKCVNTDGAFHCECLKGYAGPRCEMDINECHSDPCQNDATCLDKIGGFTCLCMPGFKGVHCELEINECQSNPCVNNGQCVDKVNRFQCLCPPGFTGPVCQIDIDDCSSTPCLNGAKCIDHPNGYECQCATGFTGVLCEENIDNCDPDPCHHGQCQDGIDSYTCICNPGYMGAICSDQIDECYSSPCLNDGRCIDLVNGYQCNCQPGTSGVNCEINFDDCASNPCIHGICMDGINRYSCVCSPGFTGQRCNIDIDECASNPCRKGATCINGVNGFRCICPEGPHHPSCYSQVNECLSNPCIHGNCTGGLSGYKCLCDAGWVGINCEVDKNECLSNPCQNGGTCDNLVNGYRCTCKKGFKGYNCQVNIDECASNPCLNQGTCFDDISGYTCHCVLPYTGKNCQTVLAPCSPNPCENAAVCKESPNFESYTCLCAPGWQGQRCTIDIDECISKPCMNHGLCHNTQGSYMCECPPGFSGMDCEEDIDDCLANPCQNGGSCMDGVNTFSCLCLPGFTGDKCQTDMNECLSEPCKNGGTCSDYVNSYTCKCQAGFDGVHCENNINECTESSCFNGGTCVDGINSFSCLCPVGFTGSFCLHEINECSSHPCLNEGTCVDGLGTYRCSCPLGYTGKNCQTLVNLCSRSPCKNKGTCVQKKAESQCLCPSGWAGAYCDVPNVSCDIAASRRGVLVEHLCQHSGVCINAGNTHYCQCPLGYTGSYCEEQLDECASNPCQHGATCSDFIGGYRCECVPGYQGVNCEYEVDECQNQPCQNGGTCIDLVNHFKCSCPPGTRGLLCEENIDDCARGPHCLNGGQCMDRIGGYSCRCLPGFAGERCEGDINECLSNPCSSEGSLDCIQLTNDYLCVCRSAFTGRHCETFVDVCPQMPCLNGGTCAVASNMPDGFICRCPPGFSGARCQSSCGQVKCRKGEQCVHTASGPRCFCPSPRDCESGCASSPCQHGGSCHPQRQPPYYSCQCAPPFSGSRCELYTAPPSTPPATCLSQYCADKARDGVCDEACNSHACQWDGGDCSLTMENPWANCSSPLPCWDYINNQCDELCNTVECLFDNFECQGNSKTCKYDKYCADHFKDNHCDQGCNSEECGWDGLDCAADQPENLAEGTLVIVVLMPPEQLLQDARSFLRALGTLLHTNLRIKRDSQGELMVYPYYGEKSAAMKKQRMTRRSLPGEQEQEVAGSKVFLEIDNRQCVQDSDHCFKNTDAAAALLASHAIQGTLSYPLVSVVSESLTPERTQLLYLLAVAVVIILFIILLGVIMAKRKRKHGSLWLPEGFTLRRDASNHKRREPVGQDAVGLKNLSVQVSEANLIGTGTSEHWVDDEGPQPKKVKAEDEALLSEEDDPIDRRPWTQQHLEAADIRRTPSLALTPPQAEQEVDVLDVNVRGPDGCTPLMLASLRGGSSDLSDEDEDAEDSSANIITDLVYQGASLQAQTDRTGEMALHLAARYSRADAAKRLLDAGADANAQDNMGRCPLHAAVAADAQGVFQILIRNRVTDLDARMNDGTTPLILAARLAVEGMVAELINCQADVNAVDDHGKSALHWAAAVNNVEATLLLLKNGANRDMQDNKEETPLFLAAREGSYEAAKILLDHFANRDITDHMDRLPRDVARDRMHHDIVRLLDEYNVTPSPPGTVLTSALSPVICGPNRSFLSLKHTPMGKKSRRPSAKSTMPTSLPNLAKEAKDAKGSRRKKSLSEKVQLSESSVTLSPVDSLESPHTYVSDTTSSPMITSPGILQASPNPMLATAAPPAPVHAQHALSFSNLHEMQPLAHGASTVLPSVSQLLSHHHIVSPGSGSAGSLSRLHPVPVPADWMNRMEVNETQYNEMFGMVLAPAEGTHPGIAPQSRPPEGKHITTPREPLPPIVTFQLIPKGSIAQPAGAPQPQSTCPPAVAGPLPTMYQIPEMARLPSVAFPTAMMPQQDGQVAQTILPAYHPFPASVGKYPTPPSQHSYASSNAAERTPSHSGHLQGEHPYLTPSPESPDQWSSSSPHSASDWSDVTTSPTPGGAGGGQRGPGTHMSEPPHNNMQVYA

With `C=CCc1cccc([C@H]2N[C@H](C(=O)O)CC[C@@H]2C)c1`, the composite z-score in assay [1] is -0.746; in [2] it was 0.604; in assay [3], -0.221; in assay [4], 0.502; in [5], -0.441; in assay [6], -0.0316. The composite z-score in assay [7] is 0.519; in [9] it was -0.099; in assay [10], 0.122. Further, in assay [8], the z-score was -0.204 (inactive).
In the case of `C=C(CCCC)/C(=C/C[C@@H](OC(=O)c1ccncc1)c1cccc(OCCO)c1)c1cc(C(=O)OC)ccc1OC`, the composite z-score is -0.0606 in [1]; 0.522 in assay [2]; 0.0211 in assay [3]; 0.291 in [4]; 0.535 in [5]; 1.38 in assay [6]. Besides, the composite z-score in [7] was 1.26; in [9], 0.223; in assay [10] it was 0.0722. For the same compound, the z-score in assay [8] was 9.67 (active).
Consider `O=C1C2C=CC(C(O)C(c3ccccc3)c3ccccc3)N(Nc3ccc([N+](=O)[O-])cc3)C2C(=O)N1c1ccccc1` (stereo not given), for which the composite z-score in assay [1] was 0.141; in [2] it was 0.311; in assay [3], 0.138; in assay [4], 1.16; in assay [5], 1.64; in assay [6], 1.84. Further, the composite z-score is 1.27 in assay [7], 1.37 in assay [9] and -0.0994 in assay [10]. In addition, the z-score in assay [8] is 0.117 (inactive).
Turning to `O=C1O[C@@H](c2ccccc2)[C@@H](c2ccccc2)N2[C@@H](c3ccccc3OCCO)[C@]3(C(=O)Nc4ccc(C#CC5=CCCCC5)cc43)[C@@H](C(=O)O)[C@H]12`, the composite z-score came to 0.294 in [1]; 0.416 in assay [2]; 0.0248 in assay [3]; 0.627 in assay [4]; 1.44 in assay [5]; 0.391 in assay [6]. Besides, the composite z-score in assay [7] is 1.1; in assay [9], 0.415; in assay [10] it was -0.226. Also, the z-score in [8] was -1.6 (inactive).
For `O=C1C[C@@](C(=O)NC2CC2)(c2ccc([N+](=O)[O-])cc2)[C@@H](c2ccc(CO)cc2I)N1CC12CC3CC(CC(C3)C1)C2`, the composite z-score in assay [1] is -0.514; in assay [2] it was -0.407; in [3], 0.01; in [4], 0.487; in [5] it was 1.05; in assay [6], 0.346. For the same compound, the composite z-score was 1.24 in [7], 0.303 in assay [9] and -0.184 in assay [10]. In assay [8], the z-score is -2.34 (inactive).
Take `CC(=O)NCCCC[C@@H]1NC(=O)[C@@H]2C[C@H](C(=O)NCc3ccc(F)cc3)[C@H](c3cccc(OCCO)c3)N2C1=O`: the composite z-score is 0.617 in [1]; -0.0522 in assay [2]; -0.0038 in assay [3]; 0.107 in [4]; -0.417 in [5]; 1.39 in [6]. The figures for the composite z-score in [7], in [9] and in [10] were 1.36, -0.205 and -0.0237, respectively. In addition, the z-score in assay [8] is 0.967 (inactive).
As to `CN(C)C(=O)[C@@]1(Cc2ccccc2N=[N+]=[N-])N=C(c2ccc(OCCCO)cc2)O[C@H]1c1ccccc1CN=[N+]=[N-]`, the composite z-score in assay [1] turned out to be 0.832; in assay [2], 2.05; in assay [3], 0.0914; in assay [4], 0.665; in assay [5] it was 1.56; in [6], 1.56. Moreover, the results for the composite z-score in [7], in assay [9] and in assay [10] were 1.23, 0.961 and 0.0274, respectively. Besides, the z-score in [8] is -2.27 (inactive).
As for `Cc1ccc(S[C@]2(C(=O)NCCN3CCOCC3)CC(=O)N(C3Cc4ccccc4C3)[C@@H]2c2ccc(CO)cc2I)cc1`, the composite z-score in assay [1] is 1.1; in [2] it was 0.677; in assay [3], -0.19; in [4], -0.761; in assay [5], -1.11; in assay [6], 1.69. Besides, the results for the composite z-score in assay [7], in assay [9] and in [10] were 0.544, 0.336 and -0.0994, respectively. The z-score in assay [8] was -0.974 (inactive).
Regarding `COC(=O)[C@H]1[C@@H]2COc3ccccc3[C@H]2N[C@H]1C(=O)OC`, the composite z-score in assay [1] was -0.241; in assay [2], -0.0479; in [3], -0.139; in assay [4], 0.255; in [5] it was 0.419; in [6], 0.281. In addition, the composite z-score in [7] was 0.428; in assay [9] it was 0.168; in assay [10] it was -0.189. Besides, the z-score in assay [8] is 0.44 (inactive).
Take `CN1C(=O)C2C=CC(C(O)c3ccc(N(C)C)cc3)N(Nc3ccc([N+](=O)[O-])cc3[N+](=O)[O-])C2C1=O` (stereo not given): the composite z-score worked out at 1.56 in assay [1]; 0.989 in assay [2]; 0.126 in assay [3]; 0.739 in assay [4]; 1.6 in assay [5]; 1.25 in [6]. The composite z-score in [7] was 1.31; in [9] it was 1.29; in [10], -0.0296. For the same compound, the z-score in [8] is 2 (inactive).
As for `CC(C)(C)OC(=O)CC[C@]1(C(=O)N2CCCCC2)N=C(c2ccc(OCCCO)cc2)O[C@H]1c1ccccc1`, the composite z-score in assay [1] was -0.187; in assay [2] it was 1.67; in assay [3], 0.136; in assay [4], 1.07; in [5] it was 1.55; in assay [6], 1.53. Further, the results for the composite z-score in assay [7], in assay [9] and in [10] were 1.27, 0.772 and -0.299, respectively. The z-score in [8] is -4.25 (inactive).
On to `C=CCC(OC(C)=O)[C@@H]1[C@@H](N(Cc2ccc(-c3ccccc3)cc2)C(=O)c2ccc(C)cc2)c2cc(OCCCO)ccc2N1C(=O)c1ccc(-c2ccccc2)cc1` (stereo not given in full), for which the composite z-score is -0.0264 in assay [1]; -0.192 in assay [2]; -0.006 in assay [3]; 0.0126 in [4]; -0.245 in [5]; -0.0564 in assay [6]. The composite z-score in assay [7] is -0.538; in assay [9], 0.186; in [10], -0.405. In addition, in assay [8], the z-score is -2.08 (inactive).
For `CO[C@H]1COC(=O)[C@H](C)NC(=O)CC=C[C@@H](C)[C@H](NS(=O)(=O)c2ccc(C)cc2)COC(=O)CC=C[C@@H]1C`, the composite z-score in [1] was -0.734; in [2], 1.84; in assay [3], -0.172; in [4] it was 0.0871; in assay [5], -0.543; in [6], -0.455. The composite z-score in assay [7] is -0.775; in [9], 0.0005; in assay [10], -0.199. The z-score in assay [8] is -1.27 (inactive).
Take `C=C(CCCC)C(=O)CC[C@@H](OC(C)=O)c1ccccc1OCCO`: the composite z-score in assay [1] is 0.286; in assay [2], 0.844; in assay [3] it was -0.177; in assay [4], -0.34; in [5], -0.975; in assay [6] it was -0.52. Moreover, the composite z-score in assay [7] was -0.37; in assay [9] it was -0.488; in assay [10], -0.0645. For the same compound, in assay [8], the z-score was -2.26 (inactive).
As to `C#CCNC(/C=C/c1ccccc1)CO` (stereo not given), the composite z-score was -0.383 in [1]; 0.329 in assay [2]; -0.0973 in assay [3]; 0.41 in [4]; 0.495 in assay [5]; -0.21 in [6]. Moreover, the values for the composite z-score in assay [7], in assay [9] and in assay [10] were -0.0021, 0.155 and -0.0237, respectively. Moreover, the z-score in [8] was -0.156 (inactive).
On to `Cc1ccc(N2C(=O)c3ccccc3[C@@H](C(=O)NCc3ccccc3)[C@@H]2c2ccc(CO)cc2)nc1`, for which the composite z-score in assay [1] is 0.462; in assay [2] it was 0.205; in assay [3], -0.128; in assay [4], -0.741; in assay [5], -0.272; in [6] it was -0.161. The values for the composite z-score in assay [7], in assay [9] and in [10] were 0.908, 0.174 and 0.0807, respectively. In addition, the z-score in assay [8] is -0.702 (inactive).
On to `COc1ccc(C(O)C2C=CC3C(=O)N(C)C(=O)C3N2N2CCCCC2)cc1OCc1ccccc1` (stereo not given), for which the composite z-score in [1] is 0.556; in assay [2], -0.599; in assay [3] it was -0.0135; in [4], 0.49; in assay [5], 1.57; in assay [6] it was 1.52. Further, the composite z-score in assay [7] amounted to 1.27; in assay [9], 0.994; in [10], 0.232. In addition, in assay [8], the z-score was 0.451 (inactive).
